This note sets out measurements from PubChem BioAssay.

One experiment has as its target Albumin (Bos taurus) (UniProt P02769). The experiment can be described thus: compounds binding labelled BSA control protein – biochemical, small-molecule microarray, Alexa647 label, 635/667 nm fluorescence, artefact control for SMM control protein annotation, profiling panel (AID 1118).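 Also: score merges 667 nm emission intensity and signal-to-noise per printed compound spot.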 Particulars: BSA-A647 binding, fluorescence 635 nm, higher = more signal.
Experiment [1] can be described thus: probe aXIP binding to arrayed compounds – biochemical, NeuroSMM set, 635/667 nm fluorescence, primary screen (AID 1119).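 Also: probe is the protein aXip251-270 applied at 1 µg/mL to compound-printed slides; binding of probe to printed compounds measured as 667 nm fluorescence plus signal to noise.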 The following applies: small-molecule microarray, higher = more signal, called active from +8 up or from −8 down.
The nature of experiment [2]: probe aNOTCH3 binding on compound microarray – biochemical, small-molecule microarray, 635/667 nm fluorescence, primary screen (AID 1120).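 Also: probe is a biotin-tagged antibody raised against NOTCH3 rather than NOTCH3 protein; score merges spot fluorescence near 667 nm with spot signal to noise.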 Particulars: higher = more signal.
Experiment [3] can be described thus: probe aNOTCH2 binding on compound microarray – biochemical, small-molecule microarray, 635/667 nm fluorescence, primary screen (AID 1121).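 Also: score merges feature fluorescence read at 667 nm with its signal to noise.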 The following applies: higher = more signal.
For experiment [4], the target named is Carbonic anhydrase 2 (Homo sapiens) (UniProt P00918). Kind of experiment: compounds binding carbonic anhydrase 2 – biochemical, small-molecule microarray, Alexa647-labelled CAII, profiling panel (AID 1122). The following applies: CAII-A647 binding fluorescence, higher = more signal.
The nature of experiment [5]: COS7 lysate on small-molecule microarray, probe aHis, 635 nm (AID 1123).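 Also: z-score combines 667nm fluorescence intensity with signal-to-noise per printed compound spot.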 The following applies: COS7 cell lysate, fluorescence, higher = more signal.
Experiment [6] in a line: probe aLAP1 signal on lysate-treated microarray – cell lysate, small-molecule microarray, COS7 lysate, primary screen (AID 1124).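 Also: lysate comes from COS7 cells expressing LAP1 and is applied at 0.3 µg/mL; score merges spot fluorescence near 667 nm with signal-to-noise over triplicate slides.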 The following applies: probe aLAP1, fluorescence, higher = more signal.
Another experiment relates to Sam68 (KHDRBS1). The experiment can be described thus: compounds binding KHDRBS1 protein – biochemical, small-molecule microarray, 635 nm fluorescence, primary screen (AID 1125).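 Also: score merges 667 nm channel intensity with signal to noise over triplicate slides.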 Particulars: higher = more signal.
The subject of experiment [7] is Chordin-like protein 2 (CHRDL2). The experiment can be described thus: compounds binding chordin-like 2 – biochemical, small-molecule microarray, 635 nm fluorescence, primary screen (AID 1126).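 Also: printed compound slides probed with Chrdl2 protein at 4 µg/mL for 1 h at 4 C; score merges 667 nm emission intensity with signal to noise over three replicate slides.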 Particulars: fluorescence 635 nm, higher = more signal.
Experiment [8] deals with Concanavalin-A (Canavalia ensiformis) (UniProt P02866). Kind of experiment: compounds binding concanavalin A lectin – biochemical, small-molecule microarray, Alexa647 label, 635 nm, artefact control for SMM control protein annotation, primary screen (AID 1127).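 Also: z combines 667 nm emission intensity with signal-to-noise across three replicate slides.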 Particulars: ConA-A647 binding fluorescence, higher = more signal.
The nature of experiment [9]: compounds binding Alexa647 anti-His antibody – biochemical, small-molecule microarray, 635 nm fluorescence, artefact control for SMM control protein annotation, primary screen (AID 1128).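 Also: score merges feature fluorescence with signal-to-noise for each printed compound spot.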 Particulars: higher = more signal.
In experiment [10] the test system is Human papillomavirus type 1a E7 protein (residues 1-88). Kind of experiment: HPV1a E7 small-molecule binders, primary screen, biochemical, small-molecule microarray, residues 1-88, 635 nm (AID 1129). Particulars: small-molecule microarray binding, fluorescence 635 nm; higher = more signal.
Experiment [11] concerns the target Focal adhesion kinase 1 (Homo sapiens) (UniProt Q05397). The experiment can be described thus: PTK2 protein binding on printed compound slides – biochemical, small-molecule microarray, 635/667 nm fluorescence, BSA, DTT, primary screen (AID 1130).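 Also: composite of spot emission at 667 nm and signal to noise over triplicate slides.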 The following applies: 635 nm fluorescence, higher = more signal.
Experiment [12] relates to Fibrinogen (Alexa647-labelled). The experiment can be described thus: Alexa647-fibrinogen binding to printed small molecules – biochemical, small-molecule microarray, 635/667 nm fluorescence, artefact control for SMM control-protein annotation, profiling panel (AID 1131).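 Also: z-score merges 667 nm fluorescence with per-spot signal-to-noise over triplicate slides.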 Particulars: fibrinogen-A647 binding fluorescence, higher = more signal.
The target in experiment [13] is Follistatin (Homo sapiens) (UniProt P19883). The experiment can be described thus: FST protein binding to printed compounds – biochemical, small-molecule microarray, 635/667 nm fluorescence, primary screen (AID 1132). The following applies: 635 nm fluorescence, higher = more signal.
In experiment [14] the target is Fibroblast growth factor 2 (Homo sapiens) (UniProt P09038). The experiment can be described thus: basic fibroblast growth factor binding to printed compounds – biochemical, small-molecule microarray, 635/667 nm fluorescence, primary screen (AID 1133). The following applies: FGF2, fluorescence 635/667, higher = more signal.
Experiment [15] in a line: JC-1 mitochondrial potential readout, lung cancer cells – cell-based, A549, JC-1 fluorescence, basal, 24 h, 100 nL, profiling panel (AID 1138).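 Also: A549 lung adenocarcinoma cells under basal conditions with no added stimulus; test concentration not given here.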 Particulars: higher = more signal.
For the next experiment, the system named is Lefty1. Kind of experiment: Lefty1 protein binding to printed compounds – biochemical, small-molecule microarray, 635/667 nm fluorescence, primary screen (AID 1139). Particulars: fluorescence 635/667, higher = more signal.
Experiment [16] has as its system wheat germ agglutinin (Triticum aestivum), Alexa647-labelled. The experiment can be described thus: Alexa647-WGA lectin binding to printed small molecules – biochemical, small-molecule microarray, 635/667 nm fluorescence, artefact control for SMM control-protein annotation, profiling panel (AID 1140).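 Also: score merges 667 nm feature emission with signal to noise over triplicate slides.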 Particulars: WGA-A647 binding, 635 nm fluorescence, higher = more signal.

Experiment [17] concerns the target Luciferin 4-monooxygenase (Photinus pyralis) (UniProt P08659). The experiment can be described thus: inhibition of purified Photinus pyralis luciferase – biochemical, luminescence, purified enzyme, 2006 set, primary screen (AID 1141).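 Also: cell-free assay with purified firefly luciferase at 100 ng per well in PBS; test concentration not given here.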 Particulars: purified firefly luciferase, SteadyGlo luminescence, 30 min; higher = more signal, called active from +8 up or from −8 down.

SMILES strings stand for the structures. Active and inactive are the calls of the source.

Focal adhesion kinase 1 (Homo sapiens), sequence (Q05397 whole entry, looked up): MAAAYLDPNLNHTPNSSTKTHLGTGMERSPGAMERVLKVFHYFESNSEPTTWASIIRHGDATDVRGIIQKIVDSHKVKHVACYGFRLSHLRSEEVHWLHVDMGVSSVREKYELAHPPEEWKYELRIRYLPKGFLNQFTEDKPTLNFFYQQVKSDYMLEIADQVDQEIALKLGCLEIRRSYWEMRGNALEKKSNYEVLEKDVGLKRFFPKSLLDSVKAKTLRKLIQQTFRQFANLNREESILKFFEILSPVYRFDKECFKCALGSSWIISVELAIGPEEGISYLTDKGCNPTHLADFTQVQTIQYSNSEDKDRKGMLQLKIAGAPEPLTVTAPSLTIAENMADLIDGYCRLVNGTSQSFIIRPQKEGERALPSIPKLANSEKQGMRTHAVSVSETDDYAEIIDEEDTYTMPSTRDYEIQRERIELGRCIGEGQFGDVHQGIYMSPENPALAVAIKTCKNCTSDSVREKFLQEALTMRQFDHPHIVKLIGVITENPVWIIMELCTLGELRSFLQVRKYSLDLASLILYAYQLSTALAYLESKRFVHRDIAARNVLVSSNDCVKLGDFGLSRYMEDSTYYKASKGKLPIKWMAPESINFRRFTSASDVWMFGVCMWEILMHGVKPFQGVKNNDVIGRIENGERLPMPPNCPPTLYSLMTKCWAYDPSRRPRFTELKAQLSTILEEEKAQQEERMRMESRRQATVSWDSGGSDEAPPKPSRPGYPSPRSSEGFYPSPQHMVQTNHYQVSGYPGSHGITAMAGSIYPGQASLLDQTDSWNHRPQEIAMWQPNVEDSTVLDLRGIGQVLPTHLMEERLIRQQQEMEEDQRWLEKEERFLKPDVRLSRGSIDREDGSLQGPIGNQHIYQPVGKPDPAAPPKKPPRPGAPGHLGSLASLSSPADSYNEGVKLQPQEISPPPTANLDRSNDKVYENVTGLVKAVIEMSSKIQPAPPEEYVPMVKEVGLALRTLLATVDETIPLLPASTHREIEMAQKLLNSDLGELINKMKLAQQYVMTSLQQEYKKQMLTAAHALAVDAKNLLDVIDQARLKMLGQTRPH
Concanavalin-A (Canavalia ensiformis), sequence (P02866 whole entry, looked up): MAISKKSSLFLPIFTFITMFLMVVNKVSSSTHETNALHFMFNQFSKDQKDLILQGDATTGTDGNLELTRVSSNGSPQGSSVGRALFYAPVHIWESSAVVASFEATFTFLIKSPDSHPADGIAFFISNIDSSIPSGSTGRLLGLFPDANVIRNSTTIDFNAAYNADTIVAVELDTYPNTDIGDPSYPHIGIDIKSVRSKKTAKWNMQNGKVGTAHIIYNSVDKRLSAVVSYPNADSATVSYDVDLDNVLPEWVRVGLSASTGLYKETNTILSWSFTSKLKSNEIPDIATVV
Fibroblast growth factor 2 (Homo sapiens), sequence (P09038 whole entry, looked up): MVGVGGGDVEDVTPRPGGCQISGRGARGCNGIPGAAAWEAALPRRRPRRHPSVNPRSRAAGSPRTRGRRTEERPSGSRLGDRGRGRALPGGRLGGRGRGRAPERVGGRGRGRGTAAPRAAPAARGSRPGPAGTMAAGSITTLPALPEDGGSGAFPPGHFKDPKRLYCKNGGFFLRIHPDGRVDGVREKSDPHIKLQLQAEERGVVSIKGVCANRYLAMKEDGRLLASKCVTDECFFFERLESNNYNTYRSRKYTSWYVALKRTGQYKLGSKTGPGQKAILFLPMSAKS
Follistatin (Homo sapiens), sequence (P19883 whole entry, looked up): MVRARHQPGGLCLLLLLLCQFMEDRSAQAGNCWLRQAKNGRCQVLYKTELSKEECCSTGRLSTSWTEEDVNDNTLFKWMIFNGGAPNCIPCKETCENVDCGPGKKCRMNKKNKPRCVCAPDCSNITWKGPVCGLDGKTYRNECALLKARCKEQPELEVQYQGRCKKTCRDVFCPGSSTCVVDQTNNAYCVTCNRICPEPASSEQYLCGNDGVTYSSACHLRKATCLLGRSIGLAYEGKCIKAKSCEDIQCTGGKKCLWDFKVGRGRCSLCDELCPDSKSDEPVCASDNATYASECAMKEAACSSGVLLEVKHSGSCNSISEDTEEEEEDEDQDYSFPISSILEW
Albumin (Bos taurus), sequence (P02769 whole entry, looked up): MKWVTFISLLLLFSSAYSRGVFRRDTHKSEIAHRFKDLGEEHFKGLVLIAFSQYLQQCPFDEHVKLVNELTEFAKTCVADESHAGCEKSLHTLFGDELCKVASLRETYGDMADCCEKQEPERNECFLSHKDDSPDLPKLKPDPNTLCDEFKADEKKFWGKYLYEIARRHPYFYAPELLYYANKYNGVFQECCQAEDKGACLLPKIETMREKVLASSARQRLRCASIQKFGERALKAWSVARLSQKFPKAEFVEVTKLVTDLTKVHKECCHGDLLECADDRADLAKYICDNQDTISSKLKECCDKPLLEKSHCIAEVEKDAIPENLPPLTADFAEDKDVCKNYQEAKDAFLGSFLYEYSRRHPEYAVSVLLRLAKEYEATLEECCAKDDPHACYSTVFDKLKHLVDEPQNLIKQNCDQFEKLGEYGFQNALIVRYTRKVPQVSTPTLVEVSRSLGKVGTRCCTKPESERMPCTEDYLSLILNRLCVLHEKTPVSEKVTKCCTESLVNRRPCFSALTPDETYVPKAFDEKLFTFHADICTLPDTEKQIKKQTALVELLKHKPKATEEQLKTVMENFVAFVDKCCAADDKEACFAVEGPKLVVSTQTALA
Luciferin 4-monooxygenase (Photinus pyralis), sequence (P08659 whole entry, looked up): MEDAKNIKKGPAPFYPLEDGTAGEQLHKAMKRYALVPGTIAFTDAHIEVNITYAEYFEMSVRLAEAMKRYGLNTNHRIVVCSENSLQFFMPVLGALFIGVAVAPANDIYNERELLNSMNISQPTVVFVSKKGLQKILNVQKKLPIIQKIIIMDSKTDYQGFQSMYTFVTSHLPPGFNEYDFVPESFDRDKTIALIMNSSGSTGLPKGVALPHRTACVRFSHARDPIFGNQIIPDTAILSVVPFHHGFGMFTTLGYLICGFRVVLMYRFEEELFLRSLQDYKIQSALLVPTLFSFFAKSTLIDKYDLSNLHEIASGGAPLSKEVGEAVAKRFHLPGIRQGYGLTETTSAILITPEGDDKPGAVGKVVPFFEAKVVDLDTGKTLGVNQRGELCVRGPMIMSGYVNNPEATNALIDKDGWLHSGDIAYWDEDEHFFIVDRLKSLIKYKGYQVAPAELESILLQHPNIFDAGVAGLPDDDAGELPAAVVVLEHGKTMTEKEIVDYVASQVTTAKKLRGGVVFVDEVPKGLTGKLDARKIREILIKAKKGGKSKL

For `C[N+](C)(C)CCCC[C@@H]1NC(=O)[C@H]2C[C@@H](C(=O)NCCCCCN)[C@@H](c3cccc(OCCO)c3)N2C1=O`, the composite z-score was 0.913 with Albumin (Bos taurus); 0.23 in experiment [2]; -0.0633 in experiment [3]; 0.801 in experiment [4]; 2.41 in experiment [5]; 1.34 in [6]. In addition, the composite z-score with Sam68 (KHDRBS1) is 0.965; in experiment [7], -0.0742; in experiment [8] it was 1.13; in experiment [9], 2.45; in experiment [10] it was 1.07; in [11], 0.535. The composite z-score was 0.789 in [12]; 1.19 in experiment [13]; 0.327 in [14]; 0.17 with Lefty1; 1.1 in experiment [16]. Also, the composite Z-score in experiment [1] was 0.268 (inactive). The z-score was -0.102 in experiment [15] and -0.714 (inactive) in experiment [17].

With `COCCCNC(=O)[C@@]1(CCS(=O)(=O)c2ccccc2)N=C(c2ccc(OCCCO)cc2)O[C@H]1c1ccccc1CN=[N+]=[N-]`, the composite z-score was found to be 0.91 in the experiment with Albumin (Bos taurus); 0.448 in [2]; 0.0763 in experiment [3]; 0.528 in experiment [4]; 2.3 in experiment [5]; 0.561 in experiment [6]. Besides, the composite z-score with Sam68 (KHDRBS1) is 1.22; in experiment [7] it was -0.308; in experiment [8] it was 1.12; in experiment [9], 2.56; in experiment [10] it was 1.21; in experiment [11], 1.17. The composite z-score in experiment [12] was found to be 0.989; in experiment [13] it was 1.4; in experiment [14], 1.53; in the experiment on Lefty1, 0.578; in experiment [16], 1.24. For the same molecule, the composite Z-score in experiment [1] is 0.582 (inactive). Also, the z-score in [15] was 0.579; in experiment [17] it was -0.888 (inactive).

Regarding `CN1C=C(C(=O)OCCS(C)(=O)=O)C(C(=O)OCCS(C)(=O)=O)=CC(CCCO)=CC1c1cccs1` (stereo not given), the composite z-score in the experiment with Albumin (Bos taurus) is -0.945; in experiment [2] it was -0.132; in experiment [3], -0.0837; in experiment [4] it was -0.167; in experiment [5], -0.12; in experiment [6], 0.0548. Moreover, the composite z-score in the experiment with Sam68 (KHDRBS1) is 1.13; in experiment [7], 0.443; in experiment [8], -0.508; in [9], 0.478; in [10], 0.77; in experiment [11] it was 0.275. Besides, the composite z-score in [12] was -0.463; in experiment [13] it was 0.775; in [14], 0.371; in the experiment on Lefty1 it was 1.07; in [16] it was -0.485. Also, in experiment [1], the composite Z-score is 1.4 (inactive). The values for the z-score in experiment [15] and in [17] were 3.12 and -1.52 (inactive), respectively.

As for `COC(=O)C1=CC(CCCO)=CC(C2CC2)N(Cc2cc3c(cc2Br)OCO3)C=C1C(=O)OC` (stereo not given), the composite z-score was found to be 1.01 with Albumin (Bos taurus); 0.102 in experiment [2]; 0.0247 in experiment [3]; 0.92 in [4]; 2.44 in experiment [5]; 1.65 in experiment [6]. Besides, the composite z-score in the experiment with Sam68 (KHDRBS1) was 1.3; in experiment [7] it was -0.547; in experiment [8], 1.07; in [9] it was 2.68; in experiment [10], 0.86; in [11], 0.149. Further, the composite z-score is 0.931 in experiment [12]; -0.107 in experiment [13]; -0.3 in experiment [14]; -0.648 in the experiment with Lefty1; 1.4 in [16]. For the same molecule, the composite Z-score in experiment [1] is 0.305 (inactive). Also, the results for the z-score in [15] and in [17] were 1.27 and -1.24 (inactive), respectively.

As for `C/C=C/[C@@H](CCn1cc(CCO[Si](C(C)C)(C(C)C)C(C)C)nn1)[Si](C)(C)c1ccc(OC)cc1`, the composite z-score was -1.72 with Albumin (Bos taurus); -0.337 in experiment [2]; -0.234 in experiment [3]; -0.609 in experiment [4]; -0.49 in experiment [5]; -0.0321 in experiment [6]. Besides, the composite z-score is -1.07 with Sam68 (KHDRBS1); -1.8 in experiment [7]; -2.84 in [8]; -0.588 in experiment [9]; -0.668 in experiment [10]; -0.168 in experiment [11]. In addition, the composite z-score was -1.56 in experiment [12]; -2.11 in experiment [13]; -0.888 in experiment [14]; -1.16 in the experiment on Lefty1; -2.08 in experiment [16]. Also, the composite Z-score in [1] was -0.535 (inactive). Further, the z-score is 4.63 in experiment [15] and -2.45 (inactive) in experiment [17].
